Results: the OligoGym collection

Target: TMCO6
Assay: pooled miR-30 sensor sort-seq; sequence = guide strand
Conditions: shRNA
Further: reference of the scale not given here.

Sequence | sensor-assay potency score (higher = more potent)
TTTCTCAGCAGCCTCTTGCTGA | -0.697
TTTTCTGCAACATTGCACAGAA | 0.104
ATACACACGATCCTGGAGCTGG | -0.0753
AACATTTGTAGCATGTGCTGAG | 0.662
TTGCAACATTTGTAGCATGTGC | -0.588

Target: TMED3
Assay: as above
Conditions: shRNA

Sequence | sensor-assay potency score (higher = more potent)
TACTGCTTCTTCGTTTCTCTGT | -0.244
TACCACAGCAGCATCGTTCTGC | 0.426
TAGCAGTCAACATCGTAGTGGC | -0.101
TATTAAGGTCTTCCGCTCGGGC | -0.618
TTCAACAGTAGCACCTGACTGA | 0.248
TTCGTTTCTCTGTAGATGGTGT | 0.459
TAGTTGTAAATGTCTTTTCAGC | -1.07
TTGTCCGGCAGCTCGAAGGTGA | -0.973
TACATAGCAGTCAACATCGTAG | -0.235
TTGAAAGTCAAAGTAGACGGTC | -0.0324
ATCGTCTCGCCAACAGACCAGT | -1.25
ATAGCAGTCAACATCGTAGTGG | -0.497

Target: TMED9
Assay: as above
Conditions: shRNA

Sequence | sensor-assay potency score (higher = more potent)
TTCACCTCCACAAACATGCCAA | -0.184
TTGTCATACAGCTGCGTCCGGT | -1.2
TTTAGCAGCAATTTCTGCATAG | -0.576
TATGACCATGGTCTCGTCCGGG | -0.321
TAACACTGTGATTCTGAGGTGC | 0.27
TCAGTAACTAAGACTCTGCAGG | -0.549
TTGAGGTGCCGCATCTGCCAGA | -0.928
TTTCTGGATCTGCTCCACTTGT | -1.3
TGTCTTTAGCAGCAATTTCTGC | -1.06
TTGGAGTGAAGACAGATCTGGT | -0.176
ATGACCATGGTCTCGTCCGGGA | -0.96
TGGGAAGTGAAAGTGAACCTGC | 0.118

Target: TMEFF2
Assay: as above
Conditions: shRNA

Sequence | sensor-assay potency score (higher = more potent)
TATAGAACACTGTAGTCCTTTT | -0.956
TACAGGACCGGGAACAACGTAT | -0.637
TAGAATGCTCACACTTCCCATG | -0.607
TCAATATTACACACACACCAGA | -1.06
TAGCATTCTCTGCATAATCTGT | -0.543
TTGTCTGAACTGTAGTGCCCTG | -0.73
TTTTTTCACAGTGTTGTCCAGT | -0.255
TTAAGACATACTGAAATCGTAC | -0.191
TTGTGTTATCTTGACATCGACC | -0.895
TAGATCTCTTGTCTTATTCTTT | -0.31
TTGTTGTATTGTCTGAACTGTA | -0.51
